# This is a sample that favours compounds with a hit; in the whole collection about 5.9% have one here.
# HepG2 tox = HepG2 cytotoxicity, counter-screen for TGF-b inhibitors | HepG2 CAGA-GFP viability, ATP luminescence, 18 h | Potency, µM (titrated, usually from 46.1 µM), inactives show at the top dose activity change, negative = cytotoxicity, most hits filed as cytotoxic | 410,000 compounds, 0.76% hits
#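 HepG2 CAGA-GFP cells (1000/well, DMEM with 1% FBS) received compound, then TGF-beta at 500 pg/mL final, and were incubated 18 hours at 37 degrees C. Viability was read by CellTiter-Glo luminescence. Media-only wells were set as complete cell-killing and DMSO as no toxicity.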
# KB-3-1 tox = kills parental KB-3-1 adenocarcinoma cells. KB-3-1 viability, CellTiter-Glo ATP luminescence, 72 h. Potency, µM (titrated, usually from 46.1 µM), usual class: cytotoxic. 400,000 compounds, 1.4% hits. AID 1347075; note: % is set by controls: 0 for no effect and ±100 for the full control effect; nearly all actives have a fitted effect of over 60% in size
#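 Cytotoxicity measured as CellTiter-Glo luminescence after 72 h at 37 C. Compound titrations were pinned onto drug-naive KB-3-1 parental adenocarcinoma cells grown in DMEM with 10% FBS, and normalized data fitted to concentration-response curves.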
# TGFb inhibitor = blocks TGF-b signaling; 410,000 compounds, 1.2% hits; HepG2 CAGA-GFP TGF-b/SMAD3 reporter, GFP fluorescence, 18 h; TGF-beta stimulated, 500 pg/mL final; Potency, µM (doses to about 46.1 µM), inactives show at the top dose activity, negative = inhibition, usual class: inhibitors; AID 588855; note: % is set by controls: 0 for no effect and ±100 for the full control effect; nearly all actives have a fitted effect of over 65% in size
#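 Cell-based qHTS in HEPG2 carrying a CAGA-GFP Smad reporter; compounds added before 500 pg/mL final TGF-beta, 18 h incubation at 37 degrees C, GFP fluorescence quantified per cell by imaging cytometry.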
# KB-V1 MDR tox = kills drug-selected multidrug resistant KB-V1 cells; KB-V1 MDR cells viability, CellTiter-Glo, 72 h; Potency, µM (top dose mostly 46.1 µM), most hits filed as cytotoxic; 400,000 compounds, 3.4% hits; note: % is set by controls: 0 for no effect and ±100 for the full control effect; nearly all actives have a fitted effect of over 60% in size
#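 qHTS viability screen in drug-selected KB-V1 MDR cells: 72 h compound treatment at 37 degrees C, ATP luminescence end point.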
# S2 tox = reduces viability in counter-screen for ATXN expression inhibitors; S2 cells (HEK-293 line with an ATXN2-luciferase reporter) viability, CellTiter-Fluor protease fluorescence, 24 h; Potency, µM (series often up to 56.7 µM), most hits filed as cytotoxic; 400,000 compounds, 0.49% hits; AID 651635; note: nearly all actives have a fitted effect of over 40% in size
# ATXN2 expr inh = inhibitors of ATXN2 expression; HEK-293 ATXN2-luciferase reporter, luminescence, 24 h; 360,000 compounds, 0.72% hits; Potency, µM (top dose mostly 57 µM), inactives show top-dose activity change, negative = inhibition, usual class: inhibitors; note: % is set by controls: 0 for no effect and ±100 for the full control effect; nearly all actives have a fitted effect of over 55% in size
#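 ATXN2-luciferase reporter cells (luciferase flanked by upstream and downstream ATXN2 gene portions) were treated 24 h at 37 °C with compounds at up to 57 uM. SteadyGlo luminescence gave expression; GF-AFC fluorescence gave viability.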
# * hit, by the source's call; i = inactive; ? = inconclusive; . = no result shown; ! = not confirmed by another sample. Calls come from the whole dose curve; as a rule, active = well fitted curve in the direction sought with a large enough effect; inconclusive = small, poorly fitted or top-dose-only effect, or another doubt; inactive = no such curve, though single readings can be large; an effect the other way counts as inactive or inconclusive. Potency is the fitted concentration of half-maximal effect.
SMILES,HepG2 tox,KB-3-1 tox,TGFb inhibitor,KB-V1 MDR tox,S2 tox,ATXN2 expr inh
CC(C)c1ccc(NC(=O)Nc2nc(C(N)COCc3ccccc3)cs2)cc1 (centres undefined),10µM*,?,11µM*,?,?,?
Cc1nn(-c2ccccc2)c2c1C(=O)N(c1ccccc1)C(=O)C(C)(C)C2,-8%,i,-4%,i,i,-8%
CCNC(=O)CC1SC(=Nc2ccc(Cl)cc2)N(CC)C1=O (centres undefined),13µM*,i,?,?,i,.
Cc1ccc2nc(-c3ccc(SCC(=O)N4CCc5ccccc54)nc3)[nH]c2c1,0%,?,?,4.1µM*,i,63%
CCN1CCN(Cc2ccc(NC(=O)c3ccc(C)c(NC(=O)c4cc(-c5ccc(Br)cc5)n[nH]4)c3)cc2C(F)(F)F)CC1,-96%,?,?,?,25µM*,32µM*
CN(C)c1ncc(C2=C(Cl)C(=O)C(N3CCCC3)=C(Cl)C2=O)s1,-81%,i,-4%,i,.,25µM*
O=C(NCC(c1cccnc1)N1CCN(Cc2ccccc2)CC1)C(=O)Nc1ccc(F)cc1 (centres undefined),-26%,i,-20%,i,i,-4%
CC(=O)N(C1=C(N)C(=O)c2ccccc2C1=O)C(C)C,-13%,i,-10%,i,i,-27%
O=C(N/N=C/c1ccccc1)c1[nH]c2ccc(Br)cc2c1-c1ccccc1,4%,0.73µM*,?,0.82µM*,?,-35%
C[C@@H](NC(c1ccc(F)cc1)c1ccc2cccnc2c1O)c1ccccc1 (some centres undefined),.,?,.,i,.,.
CCC1=NN(C(=O)Cc2ccc(OC)cc2)C(O)(C(F)(F)F)C1 (centres undefined),-6%,i,-1%,i,i,-1%
CSc1ccccc1NC(=O)CN(C)C(=O)COc1cccc2cccnc12,11µM*,i,?,i,i,-17%
Nc1cc(N)cc(Cc2ccccc2)c1,-16%,i,22%,i,i,5%
COc1cc(NC(=O)c2csc(N)n2)cc(C(=O)Nc2cccc(C(F)(F)F)c2)c1,-46%,5.8µM*,?,7.3µM*!,18µM*,?
CN[C@@H]1C[C@H]2O[C@@](C)([C@H]1OC)n1c3ccccc3c3c4c(c5c6ccccc6n2c5c31)C(=O)N[C@H]4O,.,.,.,.,.,1.2µM*
CCN1CCN(Cc2ccc(NC(=O)c3ccc(C)c(NC(=O)c4cccc5[nH]ccc45)c3)cc2C(F)(F)F)CC1,-156%,16µM*!,?,?,.,?
CCN(CC(=O)Nc1ccccc1OC)CC(=O)Nc1ccccc1C(F)(F)F,-22%,i,-7%,?,i,-10%
CCOc1ccccc1C(=O)N(CN1CCCC1=O)c1cccc(Cl)c1,-3%,i,19%,12µM*,i,-14%
Cc1c(-c2ccccc2)[nH]n2c(=O)c3c(nc12)CCCC3,3%,i,-28%,21µM*,?,103%
COc1ccc(-c2ncccc2O)cc1,16%,i,17%,i,i,12%
Cc1ccc(NC(=O)c2cc3c(s2)CCCC3)cc1,-7%,i,0%,i,i,105%
CCCC1([C@H](O)C/C=C/[C@H]2[C@H](O)CC(=O)[C@@H]2CCCCCCC(=O)OC)CCC1,.,.,.,.,35µM*,.
CC(NCc1ccc(OCc2ccc(Cl)cc2)cc1)C(O)c1ccccc1 (centres undefined),16µM*,?,14µM*,?,?,?
COc1ccccc1CN(Cc1nc2ccccc2c(=O)[nH]1)C(=O)Nc1cccc(C)c1,8.9µM*,i,?,?,i,37%
COc1ccc2[nH]c(C(=O)N/N=C/c3ccc(OC)c(O)c3)cc2c1,-15%,6.5µM*,-9%,9.2µM*,i,35%
SMILES,HepG2 tox,KB-3-1 tox,TGFb inhibitor,KB-V1 MDR tox,S2 tox,ATXN2 expr inh
CCc1ccc(N=C2NC(=O)/C(=C/c3cc(Br)c(OCC(=O)O)c(OC)c3)S2)cc1,-11%,i,1%,?,i,2%
O=C(NC(c1ccccc1)c1ccc2ccccc2n1)C1CCN(Cc2ccc(Oc3ccccc3)cc2)CC1 (centres undefined),-16%,i,?,i,?,-26%
O=C(N/N=C/c1cccs1)c1c[nH]c2ccccc12,-3%,i,4%,?,i,66%
CCC(=O)Nc1nnc(S(=O)(=O)N(C)Cc2ccc(Cl)cc2)s1,-7%,i,0%,i,.,.
O=C(c1cccs1)N1CCN(CCCc2ccccc2)CC1,3%,i,1%,12µM*,i,-5%
COc1ccc(CN2C(=O)CCC2(C)c2nnnn2-c2ccc3c(c2)OCCO3)cc1OC (centres undefined),.,i,.,i,i,6%
Cc1nc(SCC(=O)Nc2ccc(S(=O)(=O)N3CCOCC3)cc2)c2c(C)c(C)sc2n1,-19%,5.8µM*,?,i,i,?
Cc1cc(C)n(C(C)CC(=O)Nc2ccc(C)c(F)c2)n1 (centres undefined),-2%,i,14%,i,i,-3%
Cc1cc(F)ccc1NC(=O)CCSc1nc(-c2ccco2)cc(C(F)(F)F)n1,9%,i,-13%,i,i,-4%
CCc1ccc2c(c1)[C@H]1OCC[C@H]1[C@@H](c1cccs1)N2,-2%,13µM*,-28%,?,i,-1%
COc1ccccc1C(=O)N(CN1CCCC1=O)c1cccc(Cl)c1,14%,i,27%,i,i,-7%

# Screening results (PubChem)
